# Results filed as inconclusive are left out. Active and inactive are the calls of the source. The call rests on the fitted dose curve; in most records, active means well fitted curve in the direction sought with a large enough effect; inconclusive means small, poorly fitted or top-dose-only effect, or effect the other way; inactive means flat fitted curve, though single readings scatter.
# Assay: Total Fluorescence Confirmation Counterscreen for Inhibitors of the Interaction of Thyroid Hormone Receptor and Steroid Receptor Coregulator 2, Fluorescein Fluoroprobe
# Settings: TRbeta/SRC2-fluorescein mix, total fluorescence interference; series mostly up to 92.2 µM
# Excerpt: NIH Molecular Libraries Probe Production Network [MLPCN] NIH Chemical Genomics Center [NCGC] MLPCN Grant: DK058080 Assay Provider: R. Kip Guy, St. Jude Children's Research Hospital NCGC Assay Overview: Thyroid receptor (TR) regulates many homeostatic processes including basal metabolism, cardiovascular function, body weight, and lipid trafficking. TR modulators are potential therapeutics for obesity and hyperlipidemias but current thyroid analogs have undesirable side effects, particularly cardiac stimulation. To identify inhibitors that specifically prevent the interaction of TR with the steroid receptor coregulator 2 (SRC2), a fluorescence polarization assay was screened (Arnold et al., 2006). This assay detects interaction of the ligand-binding domain of human TRbeta with a fluorescein labeled SRC2 peptide, corresponding to a 20 amino acid region of the nuclear receptor interaction domain. Total fluorescence (555 nm excitation and 632 nm emission) was measured to identify potential fluorescent and light absorbing compounds. Such compounds may be artifacts that interfere with the fluorescence polarization assay. This assay is a confirmation assay for AID 1479. Arnold, L. A.; Estebanez-Perpina, E.; Togashi, M.; Shelat, A.; Ocasio, C. A.; McReynolds, A. C.; Nguyen, P.; Baxter, J. D.; Fletterick, R. J.; Webb, P.; Guy, R. K. A high-throughput screening method to identify small molecule inhibitors of thyroid hormone receptor coactivator binding. Sci STKE 2006, p 13.
# NCGC Assay Protocol Summary: For screening, 5 uL/well 0.6 uM TRbeta and 20 nM SRC2 Fluorescein in protein buffer (20mM Tris hydrochloride, 100mM NaCl, 10% glycerol, 1mM EDTA, 0.01% NP-40, 1mM DTT, 1uM T3 and 5% DMSO) was dispensed into black solid 1536-well plates (Grenier) using a solenoid-based dispenser. Following transfer of 23 nL compound or DMSO vehicle by a pin tool, the plates were centrifuged 15 s at 1000 RPM and incubated 5 hr at ambient temperature. The plates were read by an Envision (Perkin Elmer) to detect fluorescence polarization of SRC2 Fluorescein (480 nm excitation and 535 nm emission). Data were normalized to unbound (all components except TRbeta) and bound SRC2 Fluorescein controls. Total fluorescence (TF) was calculated as follows: TF = S + 2P where S and P are fluorescence readings in the parallel and perpendicular channels, respectively. In this assay, we provide % activity data for each concentration as well as potencies for the active compounds.
row,SMILES,outcome
1,COP(=S)(OC)Oc1ccc([N+](=O)[O-])cc1,inactive
2,O=C(O)CC1OCC=C2CN3CCC45C6=CC(=O)C(=O)C([N+](=O)[O-])=C6NC4C1C2CC35 (stereo not given),inactive
3,CN1CC[C@@]2(C)c3cc(O)ccc3N(C)C2O1 (stereo not given in full),inactive
4,CCn1nc(-c2cccs2)nc2c(=O)n(C)c(=O)nc1-2,inactive
5,Cc1[nH]n(-c2ccccc2)c(=O)c1C(c1ccc([N+](=O)[O-])cc1)c1c(C)[nH]n(-c2ccccc2)c1=O,inactive
